The source of these data is article PMC11006913.

Changes are numbered by the printed parent chain.

Common to all, as to experiment: PBM; 200 nM protein, PBS
What all share (conditions): dsDNA, one strand shown

For assay [1], the target named is HOXB4 (Homo sapiens, UniProt P17483 148-234).
Assay [2] addresses T1, VENTX (Homo sapiens, UniProt O95231 78-163, R121Q).
T1 sequence: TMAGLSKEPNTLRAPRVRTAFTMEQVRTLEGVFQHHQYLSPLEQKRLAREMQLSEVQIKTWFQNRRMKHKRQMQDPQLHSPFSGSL

The target of assay [3] is HOXA4 (Homo sapiens, UniProt Q00056 201-287, W262R).
Chain of HOXA4 (Homo sapiens, UniProt Q00056 201-287, W262R) (Q00056 201-287 W262R): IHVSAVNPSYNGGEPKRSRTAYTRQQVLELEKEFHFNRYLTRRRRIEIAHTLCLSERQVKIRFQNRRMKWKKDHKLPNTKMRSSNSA
Assay [4] addresses T2, VENTX (Homo sapiens, UniProt O95231 78-163).
T2 sequence: T1 sequence with Q44R

The target of assay [5] is PRRX1 (Homo sapiens, UniProt P54821 80-166, F113S).
Chain of PRRX1 (Homo sapiens, UniProt P54821 80-166, F113S) (P54821 80-166 F113S): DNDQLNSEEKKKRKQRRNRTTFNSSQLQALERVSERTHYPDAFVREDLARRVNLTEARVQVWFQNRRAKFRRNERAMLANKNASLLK
Assay [6] has as its target T3, VENTX (Homo sapiens, UniProt O95231 78-163, Y115F).
T3 sequence: T1 sequence with Y38F, Q44R

In assay [7] the target is HOXA2 (Homo sapiens, UniProt O43364 129-215, R185T).
Chain of HOXA2 (Homo sapiens, UniProt O43364 129-215, R185T) (O43364 129-215 R185T): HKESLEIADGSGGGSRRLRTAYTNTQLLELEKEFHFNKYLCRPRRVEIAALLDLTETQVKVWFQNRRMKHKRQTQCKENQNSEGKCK
The target of assay [8] is HOXA4 (Homo sapiens, UniProt Q00056 201-287, R217L).
Chain of HOXA4 (Homo sapiens, UniProt Q00056 201-287, R217L) (Q00056 201-287 R217L): as the sequence (Q00056 201-287 W262R) above, with R17L, R62W counted along it
For assay [9], the target named is HOXB4 (Homo sapiens, UniProt P17483 148-234, V174I).
Chain of HOXB4 (Homo sapiens, UniProt P17483 148-234, V174I) (P17483 148-234 V174I): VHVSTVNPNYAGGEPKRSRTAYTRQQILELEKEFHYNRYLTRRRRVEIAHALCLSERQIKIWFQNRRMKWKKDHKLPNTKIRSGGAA
For assay [10], the target named is HOXA2 (Homo sapiens, UniProt O43364 129-215, R185K).
Chain of HOXA2 (Homo sapiens, UniProt O43364 129-215, R185K) (O43364 129-215 R185K): as the sequence (O43364 129-215 R185T) above, with T57K counted along it
In assay [11] the target is HOXA4 (Homo sapiens, UniProt Q00056 201-287).
Chain of HOXA4 (Homo sapiens, UniProt Q00056 201-287) (Q00056 201-287): as the sequence (Q00056 201-287 W262R) above, with R62W counted along it
Assay [12] deals with VAX1 (Homo sapiens, UniProt Q5SQQ9 86-172).
Chain of VAX1 (Homo sapiens, UniProt Q5SQQ9 86-172) (Q5SQQ9 86-172): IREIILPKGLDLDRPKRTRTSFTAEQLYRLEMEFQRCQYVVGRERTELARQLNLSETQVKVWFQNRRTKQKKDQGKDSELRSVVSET
The target of assay [13] is VAX1 (Homo sapiens, UniProt Q5SQQ9 86-172, T142I).
Chain of VAX1 (Homo sapiens, UniProt Q5SQQ9 86-172, T142I) (Q5SQQ9 86-172 T142I): as the sequence (Q5SQQ9 86-172) above, with T57I counted along it
The target of assay [14] is HOXA2 (Homo sapiens, UniProt O43364 129-215, Y150S).
Chain of HOXA2 (Homo sapiens, UniProt O43364 129-215, Y150S) (O43364 129-215 Y150S): as the sequence (O43364 129-215 R185T) above, with Y22S, T57R counted along it
For assay [15], the target named is HOXA4 (Homo sapiens, UniProt Q00056 201-287, W262F).
Chain of HOXA4 (Homo sapiens, UniProt Q00056 201-287, W262F) (Q00056 201-287 W262F): as the sequence (Q00056 201-287 W262R) above, with R62F counted along it
Assay [16] addresses PRRX1 (Homo sapiens, UniProt P54821 80-166).
The target of assay [17] is HOXA2 (Homo sapiens, UniProt O43364 129-215).
Chain of HOXA2 (Homo sapiens, UniProt O43364 129-215) (O43364 129-215): as the sequence (O43364 129-215 R185T) above, with T57R counted along it
Assay [18] addresses VAX1 (Homo sapiens, UniProt Q5SQQ9 86-172, K157R).
For assay [19], the target named is HOXB9 (Homo sapiens, UniProt P17482 171-250, T197M).
Chain of HOXB9 (Homo sapiens, UniProt P17482 171-250, T197M) (P17482 171-250 T197M): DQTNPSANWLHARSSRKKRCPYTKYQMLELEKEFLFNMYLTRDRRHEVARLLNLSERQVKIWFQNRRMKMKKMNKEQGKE
Assay [20] has as its target ALX4 (Homo sapiens, UniProt Q9H161 200-286).
Assay [21] deals with ALX4 (Homo sapiens, UniProt Q9H161 200-286, Q225E).
Chain of ALX4 (Homo sapiens, UniProt Q9H161 200-286, Q225E) (Q9H161 200-286 Q225E): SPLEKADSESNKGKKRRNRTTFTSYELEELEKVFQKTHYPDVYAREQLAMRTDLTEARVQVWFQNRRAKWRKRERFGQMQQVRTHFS
In assay [22] the target is HOXB9 (Homo sapiens, UniProt P17482 171-250).
Chain of HOXB9 (Homo sapiens, UniProt P17482 171-250) (P17482 171-250): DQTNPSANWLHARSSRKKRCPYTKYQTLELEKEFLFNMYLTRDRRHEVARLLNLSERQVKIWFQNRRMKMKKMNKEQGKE
In assay [23] the target is MSX2 (Homo sapiens, UniProt P35548 130-214, R199I).
Chain of MSX2 (Homo sapiens, UniProt P35548 130-214, R199I) (P35548 130-214 R199I): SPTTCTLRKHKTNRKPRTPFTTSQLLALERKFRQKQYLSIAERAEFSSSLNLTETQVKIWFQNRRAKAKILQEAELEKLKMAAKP
Assay [24] has as its target MSX2 (Homo sapiens, UniProt P35548 130-214).
For assay [25], the target named is HOXB9 (Homo sapiens, UniProt P17482 171-250, R186Q).
Chain of HOXB9 (Homo sapiens, UniProt P17482 171-250, R186Q) (P17482 171-250 R186Q): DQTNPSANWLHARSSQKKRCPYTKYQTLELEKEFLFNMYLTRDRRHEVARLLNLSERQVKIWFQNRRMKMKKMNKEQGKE
Assay [26] has as its target MSX2 (Homo sapiens, UniProt P35548 130-214, F161Y).
For assay [27], the target named is HOXC9 (Homo sapiens, UniProt P31274 178-260, K195R).
Chain of HOXC9 (Homo sapiens, UniProt P31274 178-260, K195R) (P31274 178-260 K195R): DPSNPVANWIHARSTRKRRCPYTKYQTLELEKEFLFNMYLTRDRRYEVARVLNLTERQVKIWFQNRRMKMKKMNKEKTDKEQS
Assay [28] has as its target HOXA7 (Homo sapiens, UniProt P31268 116-202).
The target of assay [29] is HOXB6 (Homo sapiens, UniProt P17509 132-218, K202E).
Chain of HOXB6 (Homo sapiens, UniProt P17509 132-218, K202E) (P17509 132-218 K202E): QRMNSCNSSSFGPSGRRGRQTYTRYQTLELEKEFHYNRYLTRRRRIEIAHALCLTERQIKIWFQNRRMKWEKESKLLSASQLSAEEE
Assay [30] concerns the target HOXC9 (Homo sapiens, UniProt P31274 178-260).
In assay [31] the target is HOXC9 (Homo sapiens, UniProt P31274 178-260, R193K).
Chain of HOXC9 (Homo sapiens, UniProt P31274 178-260, R193K) (P31274 178-260 R193K): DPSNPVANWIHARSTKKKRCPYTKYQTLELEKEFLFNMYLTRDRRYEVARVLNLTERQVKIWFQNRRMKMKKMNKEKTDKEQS
In another assay the target is HOXC10 (Homo sapiens, UniProt Q9NYD6 254-340, K271E).
Chain of HOXC10 (Q9NYD6 254-340 K271E): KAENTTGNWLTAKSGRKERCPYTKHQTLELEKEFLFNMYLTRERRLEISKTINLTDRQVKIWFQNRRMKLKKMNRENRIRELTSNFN
Assay [32] concerns the target HOXC9 (Homo sapiens, UniProt P31274 178-260, R222W).
For assay [33], the target named is HOXA7 (Homo sapiens, UniProt P31268 116-202, W177C).
Chain of HOXA7 (Homo sapiens, UniProt P31268 116-202, W177C) (P31268 116-202 W177C): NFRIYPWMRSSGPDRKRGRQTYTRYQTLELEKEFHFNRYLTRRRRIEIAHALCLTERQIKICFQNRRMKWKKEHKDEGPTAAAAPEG
For assay [34], the target named is HOXB6 (Homo sapiens, UniProt P17509 132-218).
Chain of HOXB6 (Homo sapiens, UniProt P17509 132-218) (P17509 132-218): as the sequence (P17509 132-218 K202E) above, with E71K counted along it

Chain of HOXB4 (Homo sapiens, UniProt P17483 148-234) (P17483 148-234): as the sequence (P17483 148-234 V174I) above, with I27V counted along it
Chain of HOXC9 (Homo sapiens, UniProt P31274 178-260) (P31274 178-260): as the sequence (P31274 178-260 R193K) above, with K16R counted along it
Chain of MSX2 (Homo sapiens, UniProt P35548 130-214) (P35548 130-214): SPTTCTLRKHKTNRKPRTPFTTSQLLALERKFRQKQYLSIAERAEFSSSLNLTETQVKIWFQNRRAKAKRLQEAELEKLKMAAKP
Chain of MSX2 (Homo sapiens, UniProt P35548 130-214, F161Y) (P35548 130-214 F161Y): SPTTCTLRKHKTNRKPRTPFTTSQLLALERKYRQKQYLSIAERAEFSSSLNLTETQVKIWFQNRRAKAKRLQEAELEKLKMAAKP
Chain of VAX1 (Homo sapiens, UniProt Q5SQQ9 86-172, K157R) (Q5SQQ9 86-172 K157R): as the sequence (Q5SQQ9 86-172) above, with K72R counted along it
Chain of PRRX1 (Homo sapiens, UniProt P54821 80-166) (P54821 80-166): as the sequence (P54821 80-166 F113S) above, with S34F counted along it
Chain of HOXA7 (Homo sapiens, UniProt P31268 116-202) (P31268 116-202): as the sequence (P31268 116-202 W177C) above, with C62W counted along it
Chain of HOXC9 (Homo sapiens, UniProt P31274 178-260, R222W) (P31274 178-260 R222W): as the sequence (P31274 178-260 R193K) above, with K16R, R45W counted along it
Chain of ALX4 (Homo sapiens, UniProt Q9H161 200-286) (Q9H161 200-286): as the sequence (Q9H161 200-286 Q225E) above, with E26Q counted along it

For the sequence CCTCATTA, the binding signal with HOXB4 [1] was 13.1 upbm affinity estimate (log intensity, higher = more binding, comparable within an allelic series); with VENTX [2] it was 11.6 upbm affinity estimate (log intensity, higher = more binding, comparable within an allelic series); with HOXA4 [3], 10.5 upbm affinity estimate (log intensity, higher = more binding, comparable within an allelic series); in the assay with VENTX [4], 12.5 upbm affinity estimate (log intensity, higher = more binding, comparable within an allelic series); with PRRX1 [5], 10.7 upbm affinity estimate (log intensity, higher = more binding, comparable within an allelic series); with VENTX [6], 11.8 upbm affinity estimate (log intensity, higher = more binding, comparable within an allelic series). Moreover, the binding signal in the assay with HOXA2 [7] was 13.1 upbm affinity estimate (log intensity, higher = more binding, comparable within an allelic series); with HOXA4 [8], 12.1 upbm affinity estimate (log intensity, higher = more binding, comparable within an allelic series); with HOXB4 [9] it was 13.7 upbm affinity estimate (log intensity, higher = more binding, comparable within an allelic series); in the assay with HOXA2 [10], 13.4 upbm affinity estimate (log intensity, higher = more binding, comparable within an allelic series); with HOXA4 [11] it was 13.8 upbm affinity estimate (log intensity, higher = more binding, comparable within an allelic series); with VAX1 [12], 13.6 upbm affinity estimate (log intensity, higher = more binding, comparable within an allelic series). In addition, the binding signal with VAX1 [13] was 13.3 upbm affinity estimate (log intensity, higher = more binding, comparable within an allelic series); with HOXA2 [14], 10.7 upbm affinity estimate (log intensity, higher = more binding, comparable within an allelic series); with HOXA4 [15] it was 11.5 upbm affinity estimate (log intensity, higher = more binding, comparable within an allelic series); in the assay with PRRX1 [16], 13.2 upbm affinity estimate (log intensity, higher = more binding, comparable within an allelic series); with HOXA2 [17] it was 12.8 upbm affinity estimate (log intensity, higher = more binding, comparable within an allelic series); in the assay with VAX1 [18], 13.4 upbm affinity estimate (log intensity, higher = more binding, comparable within an allelic series).

On to CCCCCTCG, for which the binding signal in the assay with HOXB4 [1] was 7.86 upbm affinity estimate (log intensity, higher = more binding, comparable within an allelic series); with HOXB9 [19], 8.45 upbm affinity estimate (log intensity, higher = more binding, comparable within an allelic series); with ALX4 [20] it was 8.09 upbm affinity estimate (log intensity, higher = more binding, comparable within an allelic series); with ALX4 [21], 7.97 upbm affinity estimate (log intensity, higher = more binding, comparable within an allelic series); in the assay with HOXA2 [7], 7.09 upbm affinity estimate (log intensity, higher = more binding, comparable within an allelic series); with HOXB9 [22], 8.63 upbm affinity estimate (log intensity, higher = more binding, comparable within an allelic series). Moreover, the binding signal is 7.85 upbm affinity estimate (log intensity, higher = more binding, comparable within an allelic series) with HOXB4 [9]; 9.51 upbm affinity estimate (log intensity, higher = more binding, comparable within an allelic series) with MSX2 [23]; 10.2 upbm affinity estimate (log intensity, higher = more binding, comparable within an allelic series) with HOXA2 [10]; 9.66 upbm affinity estimate (log intensity, higher = more binding, comparable within an allelic series) with MSX2 [24]; 8.59 upbm affinity estimate (log intensity, higher = more binding, comparable within an allelic series) with HOXB9 [25]; 9.64 upbm affinity estimate (log intensity, higher = more binding, comparable within an allelic series) in the assay with MSX2 [26]. Besides, the binding signal with HOXA2 [14] is 10.3 upbm affinity estimate (log intensity, higher = more binding, comparable within an allelic series); with HOXA2 [17], 7.14 upbm affinity estimate (log intensity, higher = more binding, comparable within an allelic series).

As to ACCATTAA, the binding signal with HOXB4 [1] was 13.1 upbm affinity estimate (log intensity, higher = more binding, comparable within an allelic series); with HOXB9 [19], 10.1 upbm affinity estimate (log intensity, higher = more binding, comparable within an allelic series); in the assay with HOXA4 [3], 10.6 upbm affinity estimate (log intensity, higher = more binding, comparable within an allelic series); with HOXC9 [27], 12.7 upbm affinity estimate (log intensity, higher = more binding, comparable within an allelic series); with HOXA7 [28], 11.7 upbm affinity estimate (log intensity, higher = more binding, comparable within an allelic series); in the assay with HOXB6 [29] it was 10.1 upbm affinity estimate (log intensity, higher = more binding, comparable within an allelic series). For the same sequence, the binding signal was 12 upbm affinity estimate (log intensity, higher = more binding, comparable within an allelic series) in the assay with HOXA4 [8]; 11.8 upbm affinity estimate (log intensity, higher = more binding, comparable within an allelic series) in the assay with HOXB9 [22]; 13.7 upbm affinity estimate (log intensity, higher = more binding, comparable within an allelic series) with HOXB4 [9]; 12.7 upbm affinity estimate (log intensity, higher = more binding, comparable within an allelic series) in the assay with HOXC9 [30]; 12.6 upbm affinity estimate (log intensity, higher = more binding, comparable within an allelic series) in the assay with HOXC9 [31]; 14 upbm affinity estimate (log intensity, higher = more binding, comparable within an allelic series) with HOXA4 [11]. Also, the binding signal with HOXC10 was 11.9 upbm affinity estimate (log intensity, higher = more binding, comparable within an allelic series); with HOXB9 [25] it was 11.6 upbm affinity estimate (log intensity, higher = more binding, comparable within an allelic series); with HOXC9 [32], 10.9 upbm affinity estimate (log intensity, higher = more binding, comparable within an allelic series); with HOXA7 [33], 8.92 upbm affinity estimate (log intensity, higher = more binding, comparable within an allelic series); with HOXA4 [15] it was 11.4 upbm affinity estimate (log intensity, higher = more binding, comparable within an allelic series); with HOXB6 [34], 12 upbm affinity estimate (log intensity, higher = more binding, comparable within an allelic series).
